Laboratory results published in PubChem BioAssay.
For part of these data: Measured potencies and affinities stand elsewhere. Active and inactive are the calls of the source. Unless noted, cut-off not given; nearly all actives show IC50 up to about 0.98 µM.

Tested on: not listed separately
Assay: inhibition of 3D7 malaria parasite growth – strain 3D7 (AID 2306; call rule not given here;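 further: 0% = DMSO wells and 100% = chloroquine plus artemisinin control wells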)
Settings: P. falciparum 3D7 erythrocytic growth, LDH absorbance, 72 h; at 2 µM; stronger effect = higher value

SMILES	growth inhibition
O=C1c2ccc([N+](=O)[O-])cc2C(=O)N1c1ccc2[nH]ncc2c1	87% (active)
NC(=NC1CC1)c1ccc2nc(CCCCCc3nc4ccc(C(N)=NC5CC5)cc4[nH]3)[nH]c2c1	89% (active)
COc1ccc(-c2ccc(NC(=O)c3ccc(F)cc3)cc2)cc1CN1CCCN(C)CC1	98% (active)
Cc1cccc(NC(c2cccs2)c2c(NC(=O)c3ccccc3)sc(C)c2C)n1 (stereo not given)	88% (active)
CC1CCc2c(C(=O)N3CCc4ccccc4C3)csc2C1 (stereo not given)	99% (active)

Molecular target: Calcium-dependent protein kinase 1 (Plasmodium falciparum (isolate 3D7)) (UniProt P62344)
Assay: PfCDPK1 kinase inhibitors, biochemical, TCAMS library (AID 1159585);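 further: inhibitors leave more ATP so luminescence rises with inhibition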
Settings: recombinant PfCDPK1, Kinase-Glo ATP depletion luminescence

Sequence of Calcium-dependent protein kinase 1 (Plasmodium falciparum (isolate 3D7)) (P62344 whole entry, looked up): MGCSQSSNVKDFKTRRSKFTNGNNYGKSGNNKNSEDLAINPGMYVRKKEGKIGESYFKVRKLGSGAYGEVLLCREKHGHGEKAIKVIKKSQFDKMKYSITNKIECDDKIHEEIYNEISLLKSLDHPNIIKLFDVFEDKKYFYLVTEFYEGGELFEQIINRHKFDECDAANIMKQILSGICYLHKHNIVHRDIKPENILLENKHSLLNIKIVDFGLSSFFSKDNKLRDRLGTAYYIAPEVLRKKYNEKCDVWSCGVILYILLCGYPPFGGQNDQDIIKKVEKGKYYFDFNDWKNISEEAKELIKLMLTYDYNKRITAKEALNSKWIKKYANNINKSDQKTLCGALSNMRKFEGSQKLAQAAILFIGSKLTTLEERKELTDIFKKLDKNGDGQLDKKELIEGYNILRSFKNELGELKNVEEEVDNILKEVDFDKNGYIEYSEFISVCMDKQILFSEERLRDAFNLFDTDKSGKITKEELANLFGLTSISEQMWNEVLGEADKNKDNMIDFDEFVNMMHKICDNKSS

SMILES	outcome
COc1ccc(OCCn2cc(C(=O)c3ccco3)c3ccccc32)cc1	inactive
COc1ccc(CN2CCC(NCc3cccc(C(F)(F)F)c3)CC2)cc1	inactive
C=CCN1C(=O)CN(S(=O)(=O)c2ccc(-n3nc(C)cc3C)cc2)C1=S	inactive
CN(C)CCCOc1cc(NC(=O)Nc2ccc(-c3ccncc3)c3ccccc23)ccc1I	inactive
CCOC(=O)c1ccc(N2CCN(c3cc(C)ccc3C)CC2)c(NC(=O)Nc2ccc(Cl)c(Cl)c2)c1	inactive
O=S(=O)(c1ccccc1Cl)N1CCCCC(c2ccc(C(F)(F)F)cc2)=N1	inactive
COc1ccc(CC2(c3ccc(F)cc3)N=C(N)N(CCCc3cccnc3)C2=O)cc1 (stereo not given)	inactive
O=C(NC1CCCCC1)N(CCCn1ccnc1)Cc1csc(-c2ccc(CNCc3ccccc3)cc2)n1	inactive
CCC(CC)NCc1c(O)ccc2c(CNC(CC)CC)c(O)ccc12	inactive
O=S(=O)(Nc1cccc(CCN2CCCCC2CCN2CCCC2)c1)c1cccc2ccccc12 (stereo not given)	inactive
CC(C)[C@H](NC(=O)c1c(CN2CCC(N3CCCCC3)CC2)c(-c2ccccc2)nc2cc(O)ccc12)c1ccccc1	inactive
COc1cc(NC(=O)c2sc(-c3ccc(Cl)cc3)cc2Cl)ccc1OCCN1CCCC1	inactive
COc1cc2nc(N3CCC(CNC(=O)c4cccc5cccnc45)CC3)nc(N)c2cc1OC	inactive
CNc1ccc(CNCc2ccc(-c3ccc(-c4nc5ccc(C(F)(F)F)cc5[nH]4)s3)cc2)cc1	inactive
COc1ccc(CN(C)CCCc2ccc(NC(=O)c3cccc4c(=O)c5cccc(F)c5[nH]c34)cc2)cc1OC	inactive
CCCC(C)Nc1nc(C)cc(N[C@@H](Cc2ccccc2)C(=O)NCc2cccc(F)c2)n1 (stereo not given in full)	inactive
COC(=O)c1cccc(CNCc2cccc(-c3ccc(-c4nc5c(C)cccc5[nH]4)s3)c2)c1	inactive
COc1cc(NCCCCCNc2cc(Cl)nc3ccccc23)nc2ccccc12	inactive
CCN1CCN(c2ccc(NC(=O)c3cc4c(C)nn(-c5ccccc5)c4s3)cc2C)CC1	inactive
CC(C#N)Cc1ccc(-c2cnc(N)c3cc(-c4ccnc(N)n4)ccc23)cc1 (stereo not given)	inactive

SMILES	outcome
COc1ccc(C(=O)[C@H]2C[C@@H]2CN(C)CCC(O)c2ccc(Cl)c(Cl)c2)cc1 (stereo not given in full)	inactive
Cc1ccc(OCC2CCN(c3ncc(C(=O)NC4CC4)cc3Cl)CC2)cc1	inactive
O=C(Nc1cccc(-c2cccc(-c3nc4ccccc4[nH]3)c2)c1)Nc1ccc2c(c1)OCO2	inactive
CCN1CCN(Cc2c(O)ccc3c(=O)c(Oc4cc(C)cc(C)c4)c(C(F)(F)F)oc23)CC1	inactive
c1ccc(C2=NN=C(c3ccccn3)[C@H]3[C@H]4C[C@@H]([C@@H]23)[C@@H]2[C@H]4[C@H]3C[C@@H]2c2ccccc23)nc1	inactive
CN(c1ccc(C(=O)N[C@@H](CCC(=O)O)C(=O)O)cc1)S(=O)(=O)c1ccc2nc(N)[nH]c(=O)c2c1	inactive
C=CCc1cc(Cc2cnc(N)nc2N)c2ccc(C)nc2c1OC	inactive
COc1c(Br)cc(Br)cc1-c1ccc(CN2C3CCCC2CCC3)[nH]1	inactive
Cc1cc(N[C@@H](Cc2ccccc2)C(=O)NCc2cccc(F)c2)nc(NCCOc2ccccc2)n1	inactive
Cn1c(N)c(N=O)c(=O)[nH]c1=O	inactive
O=C(Nc1cc(F)cc(-c2cccnc2)c1)c1ccc2c(=O)n(Cc3ccccc3)cnc2c1	inactive
Cn1ccc(C(=O)Nc2ccc3c(c2)CN(Cc2ccc(N4CCCC4)o2)CCC3)n1	inactive
COc1cc(OC)cc(-c2nn(-c3ccc([N+](=O)[O-])cc3C#N)c(=S)n2Cc2ccco2)c1	inactive
CCCCCN1CCCN(Cc2cccc(NC(=O)c3ccc(-c4ccccc4)cc3)c2)CC1	inactive
C[C@@H]1CCC[C@H](C)N1C[C@@H](O)CNS(=O)(=O)c1cccc(C(F)(F)F)c1	inactive
O=C1c2ccc([N+](=O)[O-])cc2C(=O)N1c1ccc2[nH]ncc2c1	inactive
NC(=NC1CC1)c1ccc2nc(CCCCCc3nc4ccc(C(N)=NC5CC5)cc4[nH]3)[nH]c2c1	inactive
COc1ccc(-c2ccc(NC(=O)c3ccc(F)cc3)cc2)cc1CN1CCCN(C)CC1	inactive
Cc1cccc(NC(c2cccs2)c2c(NC(=O)c3ccccc3)sc(C)c2C)n1 (stereo not given)	inactive
CC1CCc2c(C(=O)N3CCc4ccccc4C3)csc2C1 (stereo not given)	inactive
